From the supplement of paper PMC6897291

How the values were obtained:
[1] = tested on: U-2932; test: growth inhibition by drug alone (1 - RLU/untreated control) (fraction); higher = stronger inhibition; details: 177Lu-lilotomab satetraxetan 0 ug/ml
How it was run: (§1)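 With or without 18 h pretreatment by a radiolabelled anti-CD37 antibody conjugate (~600 MBq/mg; 0.5 µg/ml RIVA, 1 µg/ml U-2932), RIVA and U-2932 cells were washed and plated at 3,000 cells/well. Pre-printed compound doses were 10/100 nM for RIVA and 10/1,000 nM for U-2932. Growth inhibition uses RealTime-Glo RLU relative to the untreated no-drug wells. The calculation is 1 − RLU/mean of 48 such wells per plate, with reads daily from day 3 after 1 h at 37°C.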

[2] = tested on: RIVA; test: as above; details: 177Lu-lilotomab satetraxetan 0 ug/ml
How it was run: as §1

[3] = tested on: U-2932; test: growth inhibition by drug plus 177Lu-lilotomab satetraxetan (1 - RLU/untreated control) (fraction); higher = stronger inhibition; details: 177Lu-lilotomab satetraxetan 1 ug/ml
How it was run: as §1

[4] = tested on: RIVA; test: as above; details: 177Lu-lilotomab satetraxetan 0.5 ug/ml
How it was run: as §1

SMILES | growth inhibition by drug alone ([1]; 10 nM, time (day): 3) | growth inhibition by drug alone ([1]; 10 nM, time (day): 4) | growth inhibition by drug alone ([1]; 10 nM, time (day): 5) | growth inhibition by drug alone ([1]; 10 nM, time (day): 6) | growth inhibition by drug alone ([1]; 1000 nM, time (day): 3) | growth inhibition by drug alone ([1]; 1000 nM, time (day): 4) | growth inhibition by drug alone ([1]; 1000 nM, time (day): 5) | growth inhibition by drug alone ([1]; 1000 nM, time (day): 6) | growth inhibition by drug alone ([2]; 10 nM, time (day): 3) | growth inhibition by drug alone ([2]; 10 nM, time (day): 4) | growth inhibition by drug alone ([2]; 10 nM, time (day): 5) | growth inhibition by drug alone ([2]; 10 nM, time (day): 6) | growth inhibition by drug alone ([2]; 100 nM, time (day): 3) | growth inhibition by drug alone ([2]; 100 nM, time (day): 4) | growth inhibition by drug alone ([2]; 100 nM, time (day): 5) | growth inhibition by drug alone ([2]; 100 nM, time (day): 6) | growth inhibition by drug plus 177Lu-lilotomab satetraxetan ([3]; 10 nM, time (day): 3) | growth inhibition by drug plus 177Lu-lilotomab satetraxetan ([3]; 10 nM, time (day): 4) | growth inhibition by drug plus 177Lu-lilotomab satetraxetan ([3]; 10 nM, time (day): 5) | growth inhibition by drug plus 177Lu-lilotomab satetraxetan ([3]; 10 nM, time (day): 6) | growth inhibition by drug plus 177Lu-lilotomab satetraxetan ([3]; 1000 nM, time (day): 3) | growth inhibition by drug plus 177Lu-lilotomab satetraxetan ([3]; 1000 nM, time (day): 4) | growth inhibition by drug plus 177Lu-lilotomab satetraxetan ([3]; 1000 nM, time (day): 5) | growth inhibition by drug plus 177Lu-lilotomab satetraxetan ([3]; 1000 nM, time (day): 6) | growth inhibition by drug plus 177Lu-lilotomab satetraxetan ([4]; 10 nM, time (day): 3) | growth inhibition by drug plus 177Lu-lilotomab satetraxetan ([4]; 10 nM, time (day): 4) | growth inhibition by drug plus 177Lu-lilotomab satetraxetan ([4]; 10 nM, time (day): 5) | growth inhibition by drug plus 177Lu-lilotomab satetraxetan ([4]; 10 nM, time (day): 6) | growth inhibition by drug plus 177Lu-lilotomab satetraxetan ([4]; 100 nM, time (day): 3) | growth inhibition by drug plus 177Lu-lilotomab satetraxetan ([4]; 100 nM, time (day): 4) | growth inhibition by drug plus 177Lu-lilotomab satetraxetan ([4]; 100 nM, time (day): 5) | growth inhibition by drug plus 177Lu-lilotomab satetraxetan ([4]; 100 nM, time (day): 6)
Nc1nccc(Oc2ccc(NC(=O)c3c[nH]cc(-c4ccc(F)cc4)c3=O)cc2F)c1Cl | -0.0716 | -0.0777 | -0.0731 | -0.06 | -0.103 | -0.0916 | -0.0987 | -0.109 | -0.189 | -0.254 | -0.278 | -0.424 | -0.523 | -0.459 | -0.483 | -0.598 | -0.0906 | -0.0231 | 0.0271 | 0.0973 | -0.0589 | 0.0171 | 0.0665 | 0.209 | 0.468 | 0.516 | 0.536 | 0.547 | 0.364 | 0.43 | 0.425 | 0.43
C=CCn1c(=O)c2cnc(Nc3ccc(N4CCN(C)CC4)cc3)nc2n1-c1cccc(C(C)(C)O)n1 | 0.112 | 0.069 | -0.0363 | -0.19 | 0.86 | 0.895 | 0.914 | 0.936 | -0.0778 | -0.0715 | -0.175 | -0.482 | -0.508 | -0.354 | -0.45 | -0.813 | -0.0165 | 0.0521 | 0.116 | 0.141 | 0.884 | 0.926 | 0.954 | 0.971 | 0.447 | 0.527 | 0.532 | 0.552 | -0.0318 | 0.133 | 0.152 | 0.222
